From PubChem
The list is not random: actives were taken first. Their share in the collection is about 4%.
CF NFkB inh – cystic fibrosis NF-kB activation inhibition. actives 0.86% (n = 360,000). AID 588850. KKLEB NF-kB-GFP reporter, PAF-induced, GFP fluorescence overnight. inhibition, % at 5 µM;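 active = at least 50% inhibition at 5 µM, scaled per plate between neutral and stimulator controls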;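 note: PAF is a Pseudomonas aeruginosa culture filtrate used as stimulus; plate controls were PAF-stimulated DMSO wells for no effect and unstimulated DMSO wells for full effect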
TROY NFkB inh – blocks TROY-dependent signaling in reporter cells; actives 0.98% (n = 360,000); Q293 LMP1-TROYcd NF-kB luciferase reporter, 4 h; AID 1347056; inhibition, % at 10 µM;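 active = compounds whose plate-normalised and pattern-corrected inhibition of the luciferase reporter signal at the single screening dose is 50% or more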
Peg3 prom inh – inhibitors of Peg3 promoter. actives 1.7% (n = 360,000). inhibition, % at 20 µM. HeLa PEG-Prom luciferase reporter, luminescence, overnight;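 active = inhibition of at least 50% at 20 µM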
KKLEB tox – reduces viability of KKLEB cystic fibrosis airway cells. activity change (cytotoxicity), % at 5 µM. KKLEB CF airway cells viability, ATPlite luminescence, overnight; hits give low values; cells stimulated with P. aeruginosa culture filtrate. actives 0.36% (n = 360,000);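 active = corrected activity change at or below -50% at 5 µM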
TWEAK Fn14 block – blocks TWEAK-Fn14 interaction in a reporter cell assay | AID 1159606 | TWEAK-stimulated Fn14 reporter cells, luciferase luminescence, 8 h | inhibition, % at 10 µM | actives 2% (n = 360,000); in the data active = inhibition above about 50%
HIF-2a block – blocks HIF-2a reporter activity | 786-0 RCC cells HIF-2a reporter, luciferase luminescence, overnight | inhibition, % at 18.8 µM | actives 0.72% (n = 360,000) | AID 624352;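 active = inhibition of the luminescence signal of 40% or more relative to plate controls, in a single-dose primary screen at 18.75 µM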
Active calls of the source: *.

`O[C@@H](c1cc(C(F)(F)F)nc2c(C(F)(F)F)cccc12)[C@H]1CCCCN1` gave CF NFkB inh 15.5, TROY NFkB inh -11.7, Peg3 prom inh 102.7*, KKLEB tox -10.3, TWEAK Fn14 block 36.4 and HIF-2a block 0.4.
`S=C1Nc2ccccc2CS1` gave CF NFkB inh -14.9, TROY NFkB inh -8.3, Peg3 prom inh 5.2, KKLEB tox -0.7, TWEAK Fn14 block 11.7 and HIF-2a block 11.5.
CN1CCN(c2ccccc2NC(=O)Cn2ncc3c([nH]c4ccccc43)c2=O)CC1 was read as CF NFkB inh 14.4, TROY NFkB inh -4.1, Peg3 prom inh -3.3, KKLEB tox 6.0, TWEAK Fn14 block 10.6 and HIF-2a block 19.6.
Cc1ccc(NC2=C/C(=N/S(=O)(=O)c3cccs3)c3ccccc3C2=O)cc1C was read as CF NFkB inh 46.6, TROY NFkB inh -50.8, Peg3 prom inh -63.7, KKLEB tox -13.8, TWEAK Fn14 block -37.6 and HIF-2a block -40.0.
For COc1cccc(OC)c1OC(=O)C1CC(=O)N(c2ccc3c(c2)OCCO3)C1 (configuration not stated) the results were CF NFkB inh 8.9, TROY NFkB inh 15.8, Peg3 prom inh 19.5, KKLEB tox -1.5, TWEAK Fn14 block 68.0* and HIF-2a block 7.0.
For Cc1onc(-c2ccccc2)c1C(=O)OCC(=O)Nc1ccc2c(c1)OCO2 the results were CF NFkB inh 2.0, TROY NFkB inh -3.9, Peg3 prom inh -1.6, KKLEB tox 14.6, TWEAK Fn14 block 4.3 and HIF-2a block 16.4.
For CCC1CCCCN1CCCNC(=O)c1cn(CC)c2ccc(S(=O)(=O)N3CCc4ccccc4C3)cc2c1=O (configuration not stated) the results were CF NFkB inh 3.6, TROY NFkB inh 3.0, Peg3 prom inh 76.7*, KKLEB tox 2.9, TWEAK Fn14 block -5.7 and HIF-2a block 17.2.
For N#CCCN(C(=O)CN1CCN(S(=O)(=O)c2ccc3c(c2)OCCO3)CC1)c1ccc(F)cc1 the results were CF NFkB inh 6.4, TROY NFkB inh 4.7, Peg3 prom inh 10.1, KKLEB tox -19.8, TWEAK Fn14 block 3.3 and HIF-2a block -8.0.
Screening O=C(O)C1CC(=O)N(c2ccc3c(c2)OCCO3)C1 (configuration not stated) returned CF NFkB inh -0.9, TROY NFkB inh 33.2, Peg3 prom inh 9.0, KKLEB tox -4.7, TWEAK Fn14 block 62.8* and HIF-2a block 21.1.
Screening COc1ccc(NC(=O)c2ccc(Cl)c(S(=O)(=O)N3CCc4ccccc4C3)c2)cn1 returned CF NFkB inh 15.4, TROY NFkB inh 53.2*, Peg3 prom inh 25.6, KKLEB tox -11.5, TWEAK Fn14 block 85.6* and HIF-2a block 16.2.
`Cc1nc(N2CCCCCC2)c2ccccc2n1` gave CF NFkB inh -15.9, TROY NFkB inh 24.1, Peg3 prom inh 10.2, KKLEB tox 3.1, TWEAK Fn14 block -29.4 and HIF-2a block 12.9.
For CCOc1ccc(/C=C/C(=O)c2ccccc2)cc1OC the results were CF NFkB inh -0.4, TROY NFkB inh -57.4, Peg3 prom inh -203.0, KKLEB tox -11.7, TWEAK Fn14 block 15.0 and HIF-2a block -145.2.
CCC(C)c1ccc(NC(=S)NC2CCN(Cc3ccccc3)CC2)cc1 (configuration not stated) was read as CF NFkB inh 1.5, TROY NFkB inh 25.8, Peg3 prom inh 77.3*, KKLEB tox -1.0, TWEAK Fn14 block -1.1 and HIF-2a block 11.9.
CCCCCCc1cc2cc(C(=O)Nc3ccccc3)c(=O)oc2cc1O was read as CF NFkB inh 78.8*, TROY NFkB inh 50.2*, Peg3 prom inh 23.8, KKLEB tox -83.0*, TWEAK Fn14 block 68.5* and HIF-2a block 0.3.
O=C(O)c1cccc(NC(=O)C2CCCO2)c1 (configuration not stated) was read as CF NFkB inh -7.6, TROY NFkB inh -1.0, Peg3 prom inh 7.5, KKLEB tox -2.5, TWEAK Fn14 block 16.9 and HIF-2a block 26.5.
`CCOC(=O)c1nc(C)nc(Sc2n[nH]c(-c3cc(C(F)(F)F)cc(C(F)(F)F)c3)n2)c1C` gave CF NFkB inh 2.6, TROY NFkB inh 59.0*, Peg3 prom inh 2.6, KKLEB tox -9.1, TWEAK Fn14 block -41.0 and HIF-2a block 10.7.
Screening CC(=O)Nc1ccc(NC2=C/C(=N/S(=O)(=O)c3cccs3)c3ccccc3C2=O)cc1 returned CF NFkB inh 80.8*, TROY NFkB inh 66.6*, Peg3 prom inh 14.8, KKLEB tox -32.3, TWEAK Fn14 block 98.9* and HIF-2a block 18.5.
`Cc1cc(-c2ccc(C)c(S(=O)(=O)N3CC(=O)Nc4ccccc43)c2)on1` gave CF NFkB inh -26.7, TROY NFkB inh -14.5, Peg3 prom inh -15.8, KKLEB tox 2.5, TWEAK Fn14 block 92.1* and HIF-2a block 5.5.
Screening Nc1ncc(Br)cc1S(=O)(=O)Nc1cc(C(F)(F)F)cc(C(F)(F)F)c1 returned CF NFkB inh 37.2, TROY NFkB inh 55.5*, Peg3 prom inh 43.6, KKLEB tox -10.4, TWEAK Fn14 block 46.7 and HIF-2a block -13.8.
CC1Cc2cc(/C(O)=C3/C(=O)C(=O)N(Cc4ccco4)C3c3cccs3)ccc2O1 (configuration not stated) was read as CF NFkB inh -11.5, TROY NFkB inh 64.8*, Peg3 prom inh -57.5, KKLEB tox 5.4, TWEAK Fn14 block 65.5* and HIF-2a block -61.1.
O=c1[nH][nH]c2c1[C@H](c1ccccc1)O[C@H](C1CCCCC1)C2 was read as TROY NFkB inh 6.1, TWEAK Fn14 block 13.3 and HIF-2a block -4.9.
COc1ccc(NCc2nnc(SCc3ccc(Cl)cc3)n2-c2ccccc2)cc1 was read as CF NFkB inh 33.3, TROY NFkB inh 59.8*, Peg3 prom inh 37.4, KKLEB tox -9.5, TWEAK Fn14 block 16.5 and HIF-2a block -18.4.
Screening COc1cc2c(-c3ccccc3O)nc3c(c(C)nn3-c3ccccc3)c2cc1OC returned CF NFkB inh -11.4, TROY NFkB inh -9.7, Peg3 prom inh 57.0*, KKLEB tox 11.9, TWEAK Fn14 block -45.0 and HIF-2a block 14.4.
`COC(=O)CCC(=O)NNC(=O)C1CC1(c1ccccc1)c1ccccc1` (configuration not stated) gave CF NFkB inh 8.1, TROY NFkB inh -0.4, Peg3 prom inh 5.8, KKLEB tox -1.9, TWEAK Fn14 block 6.2 and HIF-2a block 22.9.
S=C(Nc1cccc(Cl)c1)N(CCCN1CCCC1)Cc1cccn1Cc1ccc(Cl)cc1 was read as CF NFkB inh 38.2, TROY NFkB inh 9.9, Peg3 prom inh 100.1*, KKLEB tox -33.8, TWEAK Fn14 block -11.0 and HIF-2a block 8.5.
For O=C(CSc1nc2ccccc2o1)Nc1nc2c(s1)CCCC2 the results were CF NFkB inh -11.5, TROY NFkB inh -0.4, Peg3 prom inh -34.4, KKLEB tox 3.2, TWEAK Fn14 block 89.4* and HIF-2a block -8.9.
`CCC(C)n1c(=O)c2sccc2n2c(CCCC(=O)N3CCC(C(N)=O)CC3)nnc12` (configuration not stated) gave CF NFkB inh -17.2, TROY NFkB inh 4.4, Peg3 prom inh 2.3, KKLEB tox 11.4, TWEAK Fn14 block 6.6 and HIF-2a block 12.5.
